# Data published in PubChem BioAssay (NCI).
# Compounds without any hit were thinned out: in the full panel of roughly 83,000, 20% have a hit.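 Note: values are percent growth. 100 is the growth of untreated cells, values between 100 and 0 indicate rising inhibition; between -100 and 0 indicates cell death.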 A number with no mark means an inactive call. Activity calls are given as the source filed them. Rule for the calls: active = growth percent below 10; inactive = the rest.
# What was measured:
# Experiment in all cases: NCI-60 one-dose screen, 48 h (100 = growth as untreated, 0 = no growth, -100 = all killed)
# Details in all cases: 10 µM unless noted
# DU-145 prostate = test system: DU-145 prostate
# K-562 leukemia = test system: K-562 leukemia
# MALME-3M melanoma = test system: MALME-3M melanoma
# MDA-MB-231 breast = test system: MDA-MB-231 breast
# RXF 393 renal = test system: RXF 393 renal
# SF-268 CNS = test system: SF-268 CNS
# SF-295 CNS = test system: SF-295 CNS
# SF-539 CNS = test system: SF-539 CNS
# UACC-257 melanoma = test system: UACC-257 melanoma
# M14 melanoma = test system: M14 melanoma
# HCT-15 colon = test system: HCT-15 colon
# HT29 colon = test system: HT29 colon
# SNB-75 CNS = test system: SNB-75 CNS
# SNB-19 CNS = test system: SNB-19 CNS
# U251 CNS = test system: U251 CNS
# PC-3 prostate = test system: PC-3 prostate
# SK-MEL-5 melanoma = test system: SK-MEL-5 melanoma
# UACC-62 melanoma = test system: UACC-62 melanoma
# LOX IMVI melanoma = test system: LOX IMVI melanoma
# SK-MEL-28 melanoma = test system: SK-MEL-28 melanoma
Structure (SMILES),growth (DU-145 prostate),growth (K-562 leukemia),growth (MALME-3M melanoma),growth (MDA-MB-231 breast),growth (RXF 393 renal),growth (SF-268 CNS),growth (SF-295 CNS),growth (SF-539 CNS),growth (UACC-257 melanoma),growth (M14 melanoma),growth (HCT-15 colon),growth (HT29 colon),growth (SNB-75 CNS),growth (SNB-19 CNS) [%],growth (U251 CNS),growth (PC-3 prostate),growth (SK-MEL-5 melanoma),growth (UACC-62 melanoma),growth (LOX IMVI melanoma),growth (SK-MEL-28 melanoma)
O=C1c2ccccc2-c2c1c1c(NCCCO)nc3ccccc3c1n2Cc1ccccc1,13.2%,16.9%,-54.6% (active),-2.22% (active),-52.2% (active),-5.13% (active),23.1%,-49.2% (active),56.5%,-53% (active),66%,5.61% (active),-1.82% (active),16.7,7.89% (active),33.8%,-82.6% (active),17.5%,2.25% (active),-3.55% (active)
O=C1CCCN1c1cccc2cccnc12,111%,96.4%,109%,99%,102%,97.9%,102%,98.9%,102%,103%,101%,103%,83.1%,91,96.4%,107%,99.1%,104%,95.6%,113%
CC(O)(CO)c1ccccc1 (stereo not given),105%,120%,95.3%,97.7%,109%,101%,98.6%,92.4%,93.9%,94.6%,97.8%,102%,92.5%,98.3,101%,91.7%,102%,96%,102%,102%
CC(=O)[C@@H]1CC[C@]2(C(=O)n3ccnc3)CC[C@]3(C)[C@H](CC[C@@H]4[C@@]5(C)Cc6c([nH]c7ccccc67)C(C)(C)[C@@H]5CC[C@]43C)[C@@H]12,98.5%,67.7%,102%,90.7%,106%,90.8%,82.8%,97%,97.1%,96.1%,87.7%,81.2%,101%,88.4,87.7%,63.7%,94.3%,94.1%,87.2%,96%
C=C1C(=O)O[C@H]2[C@H]1CC/C(COC(=O)NCCc1c[nH]c3ccc(Cl)cc13)=C\CC[C@@]1(C)O[C@@H]21,-87.8% (active),-13.2% (active),-84.4% (active),-70.5% (active),-93.6% (active),-71% (active),75.4%,-63.8% (active),-11.6% (active),-54.8% (active),-66.6% (active),-73.6% (active),-54.6% (active),32.4,-41.4% (active),1.04% (active),-15.2% (active),-51.7% (active),-82.4% (active),-71.9% (active)
COC(=O)C1NC(=S)N(c2ccc(Cl)cc2)C1/C=C/c1ccccc1 (stereo not given),100%,106%,103%,95%,110%,101%,91%,94.6%,99.3%,87.1%,99.4%,104%,127%,103,97.5%,86.2%,102%,89.3%,78.5%,118%
CC(=O)N1c2ccccc2NC2=C(C(=O)N(Cc3ccccc3)C2(C)C)C1c1ccco1 (stereo not given),7.82% (active),12.6%,69.9%,9.25% (active),-11.7% (active),42.7%,-0.752% (active),-17.9% (active),77.6%,-13.6% (active),15.7%,9.99% (active),16.8%,23.6,24.6%,29.7%,7.88% (active),21.2%,25.6%,57.3%
C=C1C(=O)O[C@H]2[C@H]1CC/C(CNC(=O)/C=C/c1ccccc1F)=C\CC[C@@]1(C)O[C@@H]21,4.9% (active),2.05% (active),-43.9% (active),16.9%,-90.5% (active),47.4%,75.1%,-50.4% (active),-6.45% (active),-32.5% (active),-63.4% (active),-17.2% (active),94.1%,56.4,52.5%,37.3%,66.1%,-5.46% (active),-25% (active),-33.9% (active)
C=C(C)[C@@H]1CC[C@]2(C(=O)N3CCN(C)CC3)CC[C@]3(C)[C@H](CC[C@@H]4[C@@]5(C)CCC(=O)C(C)(C)[C@@H]5CC[C@]43C)[C@@H]12,82.8%,60.5%,89%,79.4%,80.5%,77.2%,103%,73.9%,101%,94.7%,61.7%,39.2%,85.2%,81.5,69.7%,54.7%,92.1%,99.5%,92.5%,92.7%
COc1cc(C2NC(c3cc(OC)c(OC)c(OC)c3)C(C#N)(C#N)C2(C#N)C#N)cc(OC)c1OC (stereo not given),102%,109%,96%,97.3%,114%,105%,99.8%,95.8%,106%,92.9%,97.9%,105%,80.7%,98.5,106%,99.3%,89.5%,98.2%,98.2%,96.5%
COC(=O)C(c1ccccc1)C(CC(=O)c1ccccc1)c1ccccc1 (stereo not given),95.8%,73.1%,69.7%,98.1%,80.9%,83.8%,79.9%,98.6%,101%,103%,97.1%,79.1%,83.2%,101,92.2%,62.3%,82.1%,88.7%,82.7%,91.8%
CC(=O)N1c2ccccc2NC2=C(C(=O)N(C)C2(C)C)C1C (stereo not given),79%,16.6%,44.3%,63.3%,27.8%,43%,46%,20.1%,36.4%,21.5%,93.8%,25.2%,-3.29% (active),39.9,18.1%,36.4%,27.5%,32.3%,37.5%,56%
O=C(Nc1ccc2cc3ccc(NC(=O)NC4CCCCC4)cc3nc2c1)NC1CCCCC1,97.3%,16.8%,106%,101%,15.7%,68.1%,45.6%,50.1%,99.8%,90.5%,111%,82.7%,58.6%,78.9,56.2%,83.7%,107%,87.8%,63%,79%
COc1ccc(C(=O)c2cc(C)c(OC)c(C)c2)c(OC)c1N(C(=O)C(Cl)Cl)C(=O)C(Cl)Cl,1.52% (active),8.2% (active),58.2%,13.2%,41.2%,30.6%,7.31% (active),-16% (active),48.3%,-14.8% (active),7.03% (active),1.22% (active),56.4%,26.4,19.2%,18.1%,0.812% (active),38.8%,20.3%,49.8%
O=S(=O)(O)c1cc(O)c2c(N=Nc3ccc(Nc4ccccc4)c4c(S(=O)(=O)O)cccc34)cc(S(=O)(=O)O)cc2c1,107%,112%,130%,102%,109%,101%,105%,96.2%,95.6%,103%,99.1%,107%,96.2%,103,102%,95%,109%,105%,96.5%,111%
